# Bioassay records deposited in PubChem BioAssay by several laboratories.
# Jurkat NFkB inh = inhibitors of induced NF-kB luciferase reporter, primary screen, TCR NF-kB activation inhibitor project, cell-based, luminescence, uHTS | Jurkat, PMA/ionomycin-induced NF-kB luciferase reporter | 330,000 compounds, 0.53% hits | inhibition, % at 4 µM; in the data active = inhibition above about 50%
# CSC inhib = cancer stem cell viability inhibitors, primary screen, luminescence; 300,000 compounds, 1.1% hits; inhibition, % at 7.5 µM; AID 2717, 2010; cancer stem cell-like cells viability; in the data active = inhibition above about 75%; tested in HMLE shEcad cells
# 697 NFkB inh = inhibitors of PMA/ionomycin-induced NF-kB reporter, 697 cells, primary screen, B-cell NF-kB inhibitor project, cell-based, luminescence, uHTS. 697 B-cell NF-kB luciferase reporter, 16 h. inhibition, % at 4 µM. 330,000 compounds, 0.33% hits. AID 435022, 2010; in the data active = inhibition above about 35%
# Mdm2-MdmX inh = inhibitors of human Mdm2-MdmX association, primary screen, cell-based, luminescence, split luciferase, SaOS-2, uHTS. 330,000 compounds, 3% hits. AID 485346, 2010. Protein Mdm4 (Homo sapiens) + E3 ubiquitin-protein ligase Mdm2 (Homo sapiens), …. inhibition, % at 8 µM. SaOS-2 split-luciferase Mdm2/MdmX complementation;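 active = inhibition of at least 50% at 8 µM in the primary screen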
# Target sequence (O15151 whole entry, looked up): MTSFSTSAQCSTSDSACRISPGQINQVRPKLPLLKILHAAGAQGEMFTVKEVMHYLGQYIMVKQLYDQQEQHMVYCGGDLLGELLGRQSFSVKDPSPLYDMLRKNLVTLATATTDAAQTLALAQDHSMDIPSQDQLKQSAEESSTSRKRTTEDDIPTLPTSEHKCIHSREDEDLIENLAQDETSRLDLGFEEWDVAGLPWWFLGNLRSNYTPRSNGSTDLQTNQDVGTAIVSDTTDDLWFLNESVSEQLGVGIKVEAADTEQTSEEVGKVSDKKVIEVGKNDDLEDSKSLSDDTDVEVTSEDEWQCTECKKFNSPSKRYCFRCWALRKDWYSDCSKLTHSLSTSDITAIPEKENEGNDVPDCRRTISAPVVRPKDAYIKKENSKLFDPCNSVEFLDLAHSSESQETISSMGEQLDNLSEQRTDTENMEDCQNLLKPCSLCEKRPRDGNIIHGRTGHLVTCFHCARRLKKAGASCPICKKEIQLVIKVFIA
# Target sequence (Q00987 whole entry, looked up): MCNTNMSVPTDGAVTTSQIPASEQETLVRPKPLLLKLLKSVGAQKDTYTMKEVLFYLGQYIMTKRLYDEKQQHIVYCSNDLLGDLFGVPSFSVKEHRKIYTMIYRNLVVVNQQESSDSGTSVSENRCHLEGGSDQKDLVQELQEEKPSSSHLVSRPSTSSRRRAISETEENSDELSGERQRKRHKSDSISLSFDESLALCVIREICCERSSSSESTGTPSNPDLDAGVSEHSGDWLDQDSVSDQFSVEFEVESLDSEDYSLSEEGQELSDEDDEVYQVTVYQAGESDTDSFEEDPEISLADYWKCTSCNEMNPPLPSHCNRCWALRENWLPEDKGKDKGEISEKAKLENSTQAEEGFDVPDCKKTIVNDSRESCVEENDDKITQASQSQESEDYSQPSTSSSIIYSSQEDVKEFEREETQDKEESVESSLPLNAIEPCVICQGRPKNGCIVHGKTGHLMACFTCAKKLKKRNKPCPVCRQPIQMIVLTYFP
# aSyn UTR inh = MLPCN primary screen, SNCA 5' untranslated region. alpha-synuclein 5'UTR reporter, inhibitor activity. inhibition, % (tested at 7.5 µM). 300,000 compounds, 0.82% hits. AID 1813, 2009; in the data active = inhibition above about 60%;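 note: H4 neuroglioblastoma cells stably carrying SNCA 5'UTR luciferase fusion; 0% = DMSO wells and 100% = positive control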
# Gli-Sufu block = Gli-Sufu pathway antagonists, primary screen, luciferase luminescence, Sufu-KO-LIGHT cells, uHTS; 340,000 compounds, 0.74% hits; Sufu-KO-LIGHT fibroblasts, Gli luciferase reporter luminescence; AID 588413, 2011; inhibition, % at 5 µM;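 active = inhibition above about 55%, limit read from the data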;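 note: 0% = DMSO-treated cells and 100% = wells with medium but no cells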
# 697 NFkB conf = PMA/ionomycin-induced NF-kB reporter inhibitors, 697 retest, confirmation, B-cell NF-kB inhibitor project, cell-based, luminescence, single concentration; shares compounds with 697 NFkB inh; 2,000 compounds, 35% hits; 697 B-cell NF-kB luciferase, 16 h; inhibition, % at 4 µM; in the data active = inhibition mostly above about 28%, no sharp cut-off; inactive = mostly below about 22%
# Starred values were filed as active, the others as inactive; . = no result given. Compounds with a hit are over-represented: about 4.5% of the library has one in this group of screens.
SMILES,Jurkat NFkB inh,CSC inhib,697 NFkB inh,Mdm2-MdmX inh,aSyn UTR inh,Gli-Sufu block,697 NFkB conf
Cc1nc2cc(-c3cccc(F)c3)nn2c(C)c1CCC(=O)N1CCN(c2ccccn2)CC1,16.1,-15.7,47.6*,9.7,46.0,5.6,28.0
CSc1ncc(Cl)c(C(=O)Nc2nnc(SC/C=C/c3ccccc3)s2)n1,-6.8,36.7,2.2,9.5,8.9,2.5,.
N=c1ccn(Cc2ccccc2Cl)cc1,41.0,-17.1,46.2*,19.2,3.3,24.6,48.5*
Cc1c(Cl)ccc2c(C(=O)Nc3cc(C(C)(C)C)on3)cc(-c3ccccn3)nc12,7.6,-7.3,7.3,32.4,-7.5,12.2,.
CC(C)c1nc(SCC(=O)Nc2c[nH]c(=O)[nH]c2=O)c2cnn(-c3ccccc3)c2n1,3.8,4.9,4.4,17.8,27.6,6.1,.
O=C(c1ccco1)N1N=C(c2ccco2)CC1c1ccc(Cl)cc1Cl (stereo not drawn),-4.4,-7.3,18.9,-1.4,.,-5.9,.
CCn1c(=O)c2cc(C(=O)N3CCCC3)sc2c2ccccc21,-7.6,.,53.3*,-5.6,-12.5,.,31.7*
C=CCNC(=O)C1CC1(c1cccc(C)c1)c1cccc(C)c1 (stereo not drawn),-14.2,-6.5,20.1,13.8,-7.3,0.0,.
C=C(C)C1Cc2nc(N)nc(C)c2C1 (stereo not drawn),8.6,-16.1,-26.1,-8.1,8.6,3.2,.
Cc1ccc(S(=O)(=O)N(C)C)cc1NC(=O)CCNC(=O)c1ccco1,9.9,-0.5,1.7,30.6,9.9,-16.8,.
CCN(CC(N)=O)S(=O)(=O)c1ccc(F)cc1,-0.6,6.0,41.6*,12.6,12.5,-5.2,-7.1
CN1/C(=C\C(=O)Nc2cccnc2)c2ccccc2CC1(C)C,13.1,-13.1,10.8,-16.5,-4.5,33.2,.
O=C(CCCN1C(=O)S/C(=C\c2ccccc2)C1=O)NNC(=O)c1ccccc1O,-2.1,8.1,67.4*,43.8,83.4*,35.7,50.0*
CC1(C)CC2CC(C)(CN2S(=O)(=O)c2ccc(C(=O)Nc3ccc(S(=O)(=O)N4CCOCC4)cc3)cc2)C1 (stereo not drawn),33.5,.,53.9*,29.8,-2.8,.,35.3*
N#Cc1cc2c(nc1SCC(=O)Nc1sc3c(c1C#N)CCC3)CCC2,-29.9,-0.2,-92.4,-10.0,-140.6,-42.3,.
COc1cc(C(=O)OCC(=O)N2CC(C)OC(C)C2)cc(OC)c1OC (stereo not drawn),-13.0,8.3,-0.3,-2.1,2.9,-7.8,.
COc1cccc(C(=O)Cn2c(=N)n(C)c3ccccc32)c1,-98.3,2.7,-304.2,-139.0,86.4*,-111.3,-272.6
COc1ccc2nc(NC(=O)C3CC(=O)N(c4ccc5c(c4)OCCO5)C3)sc2c1 (stereo not drawn),-6.7,.,-4.8,9.4,.,-8.9,.
COc1ccc(CCNC(=O)c2ccc(CN3CCC(Cc4ccccc4)CC3)cc2)cc1,29.7,-4.4,-33.9,22.8,-43.2,17.6,.
COc1ccc(-c2noc(N3CCC(C(=O)Nc4ccccc4Cl)CC3)n2)cc1,19.7,3.4,39.1*,19.4,-14.6,4.8,19.4
COc1ccc(-c2noc(N3CCC(C(=O)Nc4ccc(OC)c(OC)c4)CC3)n2)cc1,16.6,-4.3,46.7*,21.2,27.1,-5.8,38.0*
Cc1cccc(-c2nnc(SCC#N)n2-c2cccc(Cl)c2)c1,8.6,-16.1,-23.4,8.5,28.9,0.4,.
Cc1c(C(=O)NCc2ccc(S(N)(=O)=O)cc2)oc2ccc(Cl)cc12,11.1,-8.6,-5.6,21.3,14.0,2.8,.
C=C(C)[C@@H]1CCC2(C(=O)O)CC[C@]3(C)[C@H](CC[C@@H]4[C@@]5(C)CCC(=O)C(C)(C)[C@@H]5CC[C@]43C)[C@@H]12 (stereo partly drawn),2.7,0.1,79.8*,35.6,2.1,-11.8,60.5*
O=C(CCCN1C(=O)S/C(=C\C=C\c2ccccc2)C1=O)Nc1ccc(C(=O)O)cc1,-8.5,-1.4,48.2*,16.9,12.7,-21.9,53.2*
CCC1CCCCN1C(=O)CCCOc1ccccc1 (stereo not drawn),-22.7,2.2,-71.4,1.3,-113.3,13.9,.
CCn1c(=O)cc(SCC(=O)N2CCC(C)CC2)c2ccccc21,11.3,-3.3,59.2*,46.1,-4.5,14.0,44.6*
O=C(CCl)Nc1ccc(S(=O)(=O)NC2=NCCCCC2)cc1,15.0,42.4,24.3,9.0,.,6.3,.
